A short description of experiment [1]: qHTS Assay for Identifying Gametocytocidal Compounds (AID 743244). Further: potency means the concentration at half of the fitted maximal effect.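 On max response: on the % scale 0 is the no-effect control and ±100 the full control effect; actives lower the fluorescent signal which means gametocytes are killed.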 The note with it: P. falciparum 3D7 stage III-V gametocytes, alamarBlue, 72 h; max response: active compounds read low. The method, boiled down:
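Late gametocytes (III–V), P. falciparum 3D7; 72 h drug, then 24 h alamarBlue; resazurin reduction read by fluorescence.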

Experiment [2] in a line: qHTS assay for measurement of the activity of small molecule inhibitors on Zika virus induced Caspase-3 activity in human iPSC derived neural progenitor cells (hNPCs) (AID 1224857). Further: % of control where 0% means no effect; nearly all actives have a fitted effect of over 65% in size. Summed up: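 Caspase-3/7 induction by a 6-hour ZIKV infection was quantified with a luminescent Caspase-Glo 3/7 reagent incubated 30 minutes at room temperature. Compounds were preincubated with hNPCs for 1 hour; inhibition was calculated against uninfected and infected control wells.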
Background: qHTS replaces the single test concentration by a dilution series.

Experiment [3] can be described thus: qHTS assay for measurement of the activity of small molecule inhibitors on Zika virus induced Caspase-3 activity in human astrocytoma cells (AID 1224859).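 Further: plate controls were ZIKV-infected untreated cells for no effect and uninfected cells for full effect.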 The method, boiled down:
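In SNB-19 cells plated at 250 cells/well and grown 16-20 h, compounds were applied 1 h before ZIKV (2 FFU/cell). Six hours later caspase-3/7 luminescence was recorded.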

Experiment [4] is described as follows: Natriuretic polypeptide receptor (hNpr1) antagonism - Pilot counterscreen GloSensor control cell line (AID 1347045; calls by dose curve; further: potency means the concentration at half of the fitted maximal effect). Summed up: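 The SNP-driven cGMP luminescence signal (50 uM, 20 min, room temperature) was measured in GloSensor HEK293 control cells. Compounds were tested as a LOPAC titration series and preincubated for 30-50 min.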
Experiment [5] addresses Atrial natriuretic peptide receptor 1 (Homo sapiens) (UniProt P16066). Nature of the experiment: Natriuretic polypeptide receptor (hNpr1) antagonism - Pilot screen (AID 1347049; calls by dose curve;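 further: HEK293 cells with hNpr1 and GloSensor cGMP luciferase stimulated by 0.1 nM hNppA; agonist-evoked cGMP luminescence read 20 min after hNppA addition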; further: potency means the concentration at half of the fitted maximal effect). The method, boiled down: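 Cells expressing receptor plus cGMP biosensor are seeded and incubated overnight at 37C, then loaded with GloSensor reagent (2% final) at room temperature for 2 h. Library compounds go on for 30 min. A pre-read precedes agonist (hNppA, 0.1 nM final) and a 20-min readout.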

Experiment [6] concerns the target Atrial natriuretic peptide receptor 2 (Homo sapiens) (UniProt P20594). Nature of the experiment: Natriuretic polypeptide receptor (hNpr2) antagonism - Pilot subtype selectivity assay (AID 1347050; calls by dose curve; further: potency means the concentration at half of the fitted maximal effect). Summed up:
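Read-out: GloSensor luminescence (CCD imager), baseline vs post-stimulation. HEK293 cells expressing hNpr2; compounds pre-incubated 30-50 min at ambient temperature; hNppC 1 nM final, 20 min.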

Experiment [7] in a line: NS1 protein of Zika virus - qHTS assay to identify small molecule inhibitors in human HEK 293 cells (AID 1347053).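 Further: series mostly up to about 46 µM; plate controls were infected untreated cells for no effect and uninfected cells for full effect; nearly all actives have a fitted effect of over 55% in size.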 The method, boiled down:
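Compound-treated (1 h pre-infection) HEK 293 cells infected with ZIKV MR766, MOI = 0.5; after 24 h at 37 C, NS1 read by TR-FRET; data normalized to uninfected and infected controls.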

Drawing on PubChem BioAssay (NCATS), this text covers max response, Potency and outcome for 12 compounds.

Records with an inconclusive call do not appear. Activity calls are given as the source filed them. Unless noted, the call rests on the fitted dose curve; in most records, active means well fitted curve in the direction sought with a large enough effect; inconclusive means small, poorly fitted or top-dose-only effect, or another doubt; inactive means no such curve, though single readings can be large; an effect the other way counts as inactive or inconclusive.

Atrial natriuretic peptide receptor 2 (Homo sapiens), sequence (P20594 whole entry, looked up): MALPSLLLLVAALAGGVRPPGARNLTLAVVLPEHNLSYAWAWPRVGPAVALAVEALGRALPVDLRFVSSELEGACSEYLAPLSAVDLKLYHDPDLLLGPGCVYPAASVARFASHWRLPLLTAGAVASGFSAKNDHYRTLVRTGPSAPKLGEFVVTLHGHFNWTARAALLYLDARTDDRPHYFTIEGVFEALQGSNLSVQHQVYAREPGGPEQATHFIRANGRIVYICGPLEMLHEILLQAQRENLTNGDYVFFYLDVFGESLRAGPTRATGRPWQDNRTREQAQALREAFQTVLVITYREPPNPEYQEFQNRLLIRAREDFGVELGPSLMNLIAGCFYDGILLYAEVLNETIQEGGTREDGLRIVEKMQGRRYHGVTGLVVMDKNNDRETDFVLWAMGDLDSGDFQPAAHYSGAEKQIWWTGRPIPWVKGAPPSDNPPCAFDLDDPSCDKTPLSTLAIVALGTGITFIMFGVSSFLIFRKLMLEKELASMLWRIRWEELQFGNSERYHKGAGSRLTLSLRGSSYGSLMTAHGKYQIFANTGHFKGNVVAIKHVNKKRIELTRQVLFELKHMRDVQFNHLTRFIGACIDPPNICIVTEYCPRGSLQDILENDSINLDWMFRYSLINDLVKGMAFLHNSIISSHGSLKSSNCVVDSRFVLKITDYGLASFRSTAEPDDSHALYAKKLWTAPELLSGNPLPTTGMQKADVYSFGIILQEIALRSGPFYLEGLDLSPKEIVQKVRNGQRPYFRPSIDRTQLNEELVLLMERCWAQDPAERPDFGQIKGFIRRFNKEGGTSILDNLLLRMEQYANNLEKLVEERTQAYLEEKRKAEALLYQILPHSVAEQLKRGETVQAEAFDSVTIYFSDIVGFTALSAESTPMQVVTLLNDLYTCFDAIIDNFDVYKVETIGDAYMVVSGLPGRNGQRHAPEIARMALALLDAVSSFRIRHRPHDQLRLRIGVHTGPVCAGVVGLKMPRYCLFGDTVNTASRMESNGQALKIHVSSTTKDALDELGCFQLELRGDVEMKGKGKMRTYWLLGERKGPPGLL
Atrial natriuretic peptide receptor 1 (Homo sapiens), sequence (P16066 whole entry, looked up): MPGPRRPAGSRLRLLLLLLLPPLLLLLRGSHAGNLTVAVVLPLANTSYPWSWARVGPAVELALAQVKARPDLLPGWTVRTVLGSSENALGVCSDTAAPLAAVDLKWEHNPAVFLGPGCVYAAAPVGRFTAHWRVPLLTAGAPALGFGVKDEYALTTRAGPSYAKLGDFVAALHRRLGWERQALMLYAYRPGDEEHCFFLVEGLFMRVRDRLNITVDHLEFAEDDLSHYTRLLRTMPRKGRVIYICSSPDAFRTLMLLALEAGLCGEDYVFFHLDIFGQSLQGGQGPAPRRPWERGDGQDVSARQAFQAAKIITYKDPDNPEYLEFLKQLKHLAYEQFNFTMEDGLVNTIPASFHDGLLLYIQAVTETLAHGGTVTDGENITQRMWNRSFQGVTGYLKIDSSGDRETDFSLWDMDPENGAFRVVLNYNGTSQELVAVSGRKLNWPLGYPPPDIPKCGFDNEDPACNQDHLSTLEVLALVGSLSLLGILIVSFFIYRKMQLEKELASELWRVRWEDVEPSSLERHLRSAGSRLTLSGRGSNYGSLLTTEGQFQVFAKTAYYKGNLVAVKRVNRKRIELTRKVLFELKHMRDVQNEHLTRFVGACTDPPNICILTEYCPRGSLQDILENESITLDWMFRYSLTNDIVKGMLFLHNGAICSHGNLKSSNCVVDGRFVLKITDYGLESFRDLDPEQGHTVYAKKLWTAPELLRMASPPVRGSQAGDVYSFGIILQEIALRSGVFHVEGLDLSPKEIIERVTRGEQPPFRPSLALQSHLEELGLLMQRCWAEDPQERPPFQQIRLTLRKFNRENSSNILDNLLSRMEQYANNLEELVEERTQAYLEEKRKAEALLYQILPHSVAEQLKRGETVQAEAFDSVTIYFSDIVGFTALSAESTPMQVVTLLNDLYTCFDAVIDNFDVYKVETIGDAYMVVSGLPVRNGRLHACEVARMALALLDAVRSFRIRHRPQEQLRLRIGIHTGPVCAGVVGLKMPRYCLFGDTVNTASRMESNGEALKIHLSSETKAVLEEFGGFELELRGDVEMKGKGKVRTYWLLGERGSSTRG

Take `COc1ccc2[nH]c3c(c2c1)CCNC3`: the max response in experiment [1] is -9.37% (inactive). Moreover, the Potency result in experiment [2], in experiment [4], in experiment [5] and in experiment [6] was “inactive” throughout. The compound was classed as inactive in experiment [3] and in experiment [7].

With `O=[N+]([O-])/C=C/c1ccc2c(c1)OCO2`, the Potency in experiment [1] was 1580 nM (active); in experiment [4], 1470 nM (active); in experiment [5] it was 2390 nM (active); in experiment [6], 1470 nM (active). Also, in experiment [2], the Potency entry was “inactive”. In addition, the outcome in experiment [3] was inactive.

With `C#CCN[C@H](C)Cc1ccccc1`, the Potency result in experiment [2], in experiment [4] and in experiment [6] was “inactive” in each case. In addition, the outcome in experiment [3] and in experiment [7] was inactive.

`Cc1c2ccncc2c(C)c2c1[nH]c1ccccc12`: the values for the Potency in experiment [1], in experiment [5] and in experiment [6] were 1780 nM (active), 10700 nM (active) and 5210 nM (active), respectively. Further, the Potency entry in experiment [2] and in experiment [4] was “inactive” each time. For the same compound, the result in experiment [3] was inactive.

For the compound `COc1ccc2c(c1O)-c1cccc3c1[C@@H](C2)N(C)CC3`, the max response in experiment [1] was 27.6% (inactive). Besides, the Potency entry in experiment [2], in experiment [4], in experiment [5] and in experiment [6] was “inactive” throughout. Moreover, the result in experiment [3] and in experiment [7] was inactive.

With `CN1CCC(c2c[nH]c3ccc(O)cc23)CC1`, the max response in experiment [1] was 11.9% (inactive). The Potency result in experiment [2], in experiment [4], in experiment [5] and in experiment [6] was “inactive” each time. Moreover, the compound was classed as inactive in experiment [3] and in experiment [7].

Take `COc1ccc(OC)c(C(O)C(C)N)c1` (configuration not stated): the max response in experiment [1] was 11.7% (inactive). Also, the Potency entry in experiment [2], in experiment [4], in experiment [5] and in experiment [6] was “inactive” each time. Further, the compound was called inactive in experiment [3] and in experiment [7].

As for `CC12NC(Cc3ccccc31)c1ccccc12` (configuration not stated), the max response in experiment [1] was 3.88% (inactive). Moreover, the Potency entry in experiment [2], in experiment [4], in experiment [5] and in experiment [6] was “inactive” each time. The call in experiment [3] and in experiment [7] was inactive.

For `Cc1sc2ccccc2c1CC1=NCCN1`, the max response in experiment [1] is 25.3% (inactive). Also, the Potency result in experiment [2], in experiment [4], in experiment [5] and in experiment [6] was “inactive” throughout. Also, the result in experiment [3] and in experiment [7] was inactive.

Take `CCS(=O)(=O)Nc1cccc(C(=C2CCCCC2)c2cnc[nH]2)c1`: the Potency entry in experiment [2], in experiment [4] and in experiment [6] was “inactive” in each case. The outcome in experiment [3] and in experiment [7] was inactive.

Turning to `C[C@@H]1O[C@@H](O[C@H]2C[C@@H](O)[C@]3(CO)[C@@H]4C(CC[C@]3(O)C2)[C@@]2(O)CC[C@H]([C@@H]3COC(=O)C3)[C@@]2(C)C[C@H]4O)[C@H](O)[C@H](O)[C@H]1O` (some centres not stated), in experiment [1], the max response was 22.5% (inactive). In addition, the Potency entry in experiment [2], in experiment [4], in experiment [5] and in experiment [6] was “inactive” in each case. Besides, the compound was called inactive in experiment [3].

Turning to `NCCc1ccc(S(=O)(=O)F)cc1`, in experiment [1], the max response is 22.8% (inactive). Also, the Potency entry in experiment [2], in experiment [4], in experiment [5] and in experiment [6] was “inactive” throughout. Also, the outcome in experiment [3] and in experiment [7] was inactive.
